In the supplement of paper PMC11732987, “Enantioselective OTUD7B fragment discovery through chemoproteomics screening and high-throughput optimisation” (Communications Chemistry, 2025):

Legend:
Assay in all cases: log2 ratio of Biotin-Ahx-Ub-VS probe labelling (fragment/DMSO); higher = less target engagement (more negative = stronger competition), active = hit call of the paper (q ≤ 0.05, log2 ratio ≤ -1)
Conditions in all cases: compound concentration: 200 uM; treatment time: 3 h
[1] = target: T1, USP42 (UniProt Q9H9J4)
T1 sequence (whole entry): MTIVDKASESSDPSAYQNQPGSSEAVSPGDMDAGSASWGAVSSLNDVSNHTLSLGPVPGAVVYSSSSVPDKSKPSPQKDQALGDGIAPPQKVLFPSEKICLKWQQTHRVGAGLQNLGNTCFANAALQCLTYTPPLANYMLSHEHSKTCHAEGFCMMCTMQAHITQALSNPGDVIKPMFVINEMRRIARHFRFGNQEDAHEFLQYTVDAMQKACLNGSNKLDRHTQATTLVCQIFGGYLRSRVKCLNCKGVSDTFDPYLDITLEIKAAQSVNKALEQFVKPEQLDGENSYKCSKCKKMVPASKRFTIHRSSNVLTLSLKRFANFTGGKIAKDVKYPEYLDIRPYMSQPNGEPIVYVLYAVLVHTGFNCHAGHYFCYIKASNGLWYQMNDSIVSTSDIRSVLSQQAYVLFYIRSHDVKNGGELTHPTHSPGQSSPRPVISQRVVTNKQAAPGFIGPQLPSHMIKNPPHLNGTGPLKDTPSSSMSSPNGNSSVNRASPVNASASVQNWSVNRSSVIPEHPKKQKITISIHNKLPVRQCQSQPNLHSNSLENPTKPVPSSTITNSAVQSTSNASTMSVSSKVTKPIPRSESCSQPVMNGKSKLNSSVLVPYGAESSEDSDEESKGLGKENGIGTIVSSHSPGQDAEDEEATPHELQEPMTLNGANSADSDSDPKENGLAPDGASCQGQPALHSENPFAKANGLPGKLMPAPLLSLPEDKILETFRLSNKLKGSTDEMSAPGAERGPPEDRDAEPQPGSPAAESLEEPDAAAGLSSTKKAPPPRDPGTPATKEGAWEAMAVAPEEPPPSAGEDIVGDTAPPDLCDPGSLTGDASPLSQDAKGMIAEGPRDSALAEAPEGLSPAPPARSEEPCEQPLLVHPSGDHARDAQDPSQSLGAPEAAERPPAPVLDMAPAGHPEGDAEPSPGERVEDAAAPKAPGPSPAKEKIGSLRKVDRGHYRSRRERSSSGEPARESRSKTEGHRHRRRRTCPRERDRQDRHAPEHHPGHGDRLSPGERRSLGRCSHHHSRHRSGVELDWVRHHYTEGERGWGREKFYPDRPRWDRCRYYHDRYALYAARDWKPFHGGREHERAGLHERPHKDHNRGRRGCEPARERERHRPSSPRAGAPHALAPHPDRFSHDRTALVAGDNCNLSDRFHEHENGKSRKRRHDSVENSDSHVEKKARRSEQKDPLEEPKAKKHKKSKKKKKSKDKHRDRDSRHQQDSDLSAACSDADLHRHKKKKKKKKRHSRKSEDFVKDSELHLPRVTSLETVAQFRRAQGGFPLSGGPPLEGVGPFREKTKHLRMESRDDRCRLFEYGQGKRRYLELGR
Method in brief: (§1)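 HEK293T lysate (495 µg per sample, in Tris/CHAPS/IGEPAL buffer with protease inhibitors) was treated in triplicate with fragment at 200 µM or with DMSO for 3 h. It was then treated with Biotin-Ahx-Ub-VS (0.5 µM final) for 1 h. Labelled DUBs were NeutrAvidin-enriched, digested with LysC and trypsin, and run by diaPASEF LC-MS/MS. Spectronaut label-free quantities were global-median-normalised. Values are average log2 ratios fragment/DMSO by unpaired t-test, using proteins with ≥2 unique peptides.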

[2] = target: USP46 (UniProt P62068)
Method in brief: as §1

[3] = target: T2, USP47 (UniProt Q96K76)
T2 sequence (whole entry): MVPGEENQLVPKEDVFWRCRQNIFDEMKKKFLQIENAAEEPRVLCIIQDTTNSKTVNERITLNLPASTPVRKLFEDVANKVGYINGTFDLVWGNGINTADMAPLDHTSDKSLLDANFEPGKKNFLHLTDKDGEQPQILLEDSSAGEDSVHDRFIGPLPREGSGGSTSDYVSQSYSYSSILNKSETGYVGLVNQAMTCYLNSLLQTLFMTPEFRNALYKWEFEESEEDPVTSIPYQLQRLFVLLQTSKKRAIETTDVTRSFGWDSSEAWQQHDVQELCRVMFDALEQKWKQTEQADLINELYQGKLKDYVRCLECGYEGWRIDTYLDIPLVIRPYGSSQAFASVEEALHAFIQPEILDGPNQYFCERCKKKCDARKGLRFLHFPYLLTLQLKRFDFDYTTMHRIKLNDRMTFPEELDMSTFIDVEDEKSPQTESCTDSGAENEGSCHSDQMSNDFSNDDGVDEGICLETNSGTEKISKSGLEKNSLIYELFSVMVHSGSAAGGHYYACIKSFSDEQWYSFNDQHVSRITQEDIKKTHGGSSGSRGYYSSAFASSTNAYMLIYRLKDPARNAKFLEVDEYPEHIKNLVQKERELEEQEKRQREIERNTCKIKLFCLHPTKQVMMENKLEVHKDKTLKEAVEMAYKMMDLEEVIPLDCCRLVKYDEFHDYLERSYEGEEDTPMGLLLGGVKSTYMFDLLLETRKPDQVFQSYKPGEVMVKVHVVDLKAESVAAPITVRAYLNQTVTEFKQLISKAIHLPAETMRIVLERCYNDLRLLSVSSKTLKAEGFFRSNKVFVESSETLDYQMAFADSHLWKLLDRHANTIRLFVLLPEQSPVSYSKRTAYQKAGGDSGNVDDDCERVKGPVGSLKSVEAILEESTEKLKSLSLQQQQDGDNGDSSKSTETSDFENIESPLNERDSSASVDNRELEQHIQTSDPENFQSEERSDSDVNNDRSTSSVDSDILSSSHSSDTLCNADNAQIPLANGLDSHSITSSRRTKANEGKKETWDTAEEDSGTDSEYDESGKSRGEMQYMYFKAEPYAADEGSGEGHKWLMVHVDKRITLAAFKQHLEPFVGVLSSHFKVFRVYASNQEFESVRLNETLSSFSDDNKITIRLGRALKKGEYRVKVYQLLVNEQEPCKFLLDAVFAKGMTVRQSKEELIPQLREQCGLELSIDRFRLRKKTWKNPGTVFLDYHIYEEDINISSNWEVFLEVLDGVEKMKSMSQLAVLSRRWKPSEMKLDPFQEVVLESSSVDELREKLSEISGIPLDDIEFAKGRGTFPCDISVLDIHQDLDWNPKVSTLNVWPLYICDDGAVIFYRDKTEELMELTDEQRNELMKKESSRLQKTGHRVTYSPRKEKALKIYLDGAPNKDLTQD
Method in brief: as §1

[4] = target: T3, USP48 (UniProt Q86UV5)
T3 sequence (whole entry): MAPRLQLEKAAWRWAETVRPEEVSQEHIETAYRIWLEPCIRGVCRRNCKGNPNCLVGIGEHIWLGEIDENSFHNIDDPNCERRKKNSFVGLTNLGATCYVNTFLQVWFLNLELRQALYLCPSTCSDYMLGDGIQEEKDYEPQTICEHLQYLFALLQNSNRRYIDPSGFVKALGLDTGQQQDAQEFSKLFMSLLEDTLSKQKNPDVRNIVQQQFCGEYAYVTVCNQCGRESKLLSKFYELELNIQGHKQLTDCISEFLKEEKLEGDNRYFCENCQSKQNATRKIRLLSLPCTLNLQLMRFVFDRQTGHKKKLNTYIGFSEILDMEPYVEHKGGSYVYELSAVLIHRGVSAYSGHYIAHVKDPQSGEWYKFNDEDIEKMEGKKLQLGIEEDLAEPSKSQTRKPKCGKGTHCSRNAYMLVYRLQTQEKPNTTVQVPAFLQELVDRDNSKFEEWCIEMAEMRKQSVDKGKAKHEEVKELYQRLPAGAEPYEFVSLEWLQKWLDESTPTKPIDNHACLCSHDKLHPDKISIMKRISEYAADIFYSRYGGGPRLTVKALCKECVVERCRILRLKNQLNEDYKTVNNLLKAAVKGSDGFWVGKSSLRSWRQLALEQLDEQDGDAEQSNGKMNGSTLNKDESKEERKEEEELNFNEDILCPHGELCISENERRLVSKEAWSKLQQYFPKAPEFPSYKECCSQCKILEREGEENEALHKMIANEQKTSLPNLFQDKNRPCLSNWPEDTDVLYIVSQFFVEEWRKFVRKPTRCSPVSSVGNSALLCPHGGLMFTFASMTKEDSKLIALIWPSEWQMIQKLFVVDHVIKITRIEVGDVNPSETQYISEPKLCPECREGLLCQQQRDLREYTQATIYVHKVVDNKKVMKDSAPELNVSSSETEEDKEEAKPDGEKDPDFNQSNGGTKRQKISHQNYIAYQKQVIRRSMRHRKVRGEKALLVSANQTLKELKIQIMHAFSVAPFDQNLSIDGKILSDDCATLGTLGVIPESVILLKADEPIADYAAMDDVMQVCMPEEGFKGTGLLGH
Method in brief: as §1

[5] = target: T4, USP5 (UniProt P45974)
T4 sequence (whole entry): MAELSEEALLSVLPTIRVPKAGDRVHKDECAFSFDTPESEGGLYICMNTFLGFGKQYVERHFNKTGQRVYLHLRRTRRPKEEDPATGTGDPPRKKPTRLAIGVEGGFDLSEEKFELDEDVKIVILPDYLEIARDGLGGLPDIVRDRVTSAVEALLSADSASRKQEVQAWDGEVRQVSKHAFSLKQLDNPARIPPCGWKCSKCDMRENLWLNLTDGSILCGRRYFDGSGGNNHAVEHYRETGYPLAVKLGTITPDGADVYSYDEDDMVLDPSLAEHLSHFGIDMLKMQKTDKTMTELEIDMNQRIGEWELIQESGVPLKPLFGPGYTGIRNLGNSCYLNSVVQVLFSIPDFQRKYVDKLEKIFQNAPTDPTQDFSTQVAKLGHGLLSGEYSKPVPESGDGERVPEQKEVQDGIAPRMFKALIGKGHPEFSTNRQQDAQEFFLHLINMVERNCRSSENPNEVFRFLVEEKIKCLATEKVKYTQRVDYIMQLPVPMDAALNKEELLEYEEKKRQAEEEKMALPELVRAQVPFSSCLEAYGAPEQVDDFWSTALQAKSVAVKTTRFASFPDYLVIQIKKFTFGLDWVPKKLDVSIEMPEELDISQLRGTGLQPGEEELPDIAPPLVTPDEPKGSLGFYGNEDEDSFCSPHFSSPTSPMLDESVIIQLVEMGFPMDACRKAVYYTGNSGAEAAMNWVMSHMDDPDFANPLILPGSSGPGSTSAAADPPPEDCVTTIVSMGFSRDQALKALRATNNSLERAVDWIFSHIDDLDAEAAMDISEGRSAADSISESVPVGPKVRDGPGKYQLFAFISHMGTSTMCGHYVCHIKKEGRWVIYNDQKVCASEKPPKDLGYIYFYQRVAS
Method in brief: as §1

[6] = target: USP54 (UniProt Q70EL1)
Method in brief: as §1

[7] = target: USP7 (UniProt Q93009)
Method in brief: as §1

[8] = target: T5, USP8 (UniProt P40818)
T5 sequence (whole entry): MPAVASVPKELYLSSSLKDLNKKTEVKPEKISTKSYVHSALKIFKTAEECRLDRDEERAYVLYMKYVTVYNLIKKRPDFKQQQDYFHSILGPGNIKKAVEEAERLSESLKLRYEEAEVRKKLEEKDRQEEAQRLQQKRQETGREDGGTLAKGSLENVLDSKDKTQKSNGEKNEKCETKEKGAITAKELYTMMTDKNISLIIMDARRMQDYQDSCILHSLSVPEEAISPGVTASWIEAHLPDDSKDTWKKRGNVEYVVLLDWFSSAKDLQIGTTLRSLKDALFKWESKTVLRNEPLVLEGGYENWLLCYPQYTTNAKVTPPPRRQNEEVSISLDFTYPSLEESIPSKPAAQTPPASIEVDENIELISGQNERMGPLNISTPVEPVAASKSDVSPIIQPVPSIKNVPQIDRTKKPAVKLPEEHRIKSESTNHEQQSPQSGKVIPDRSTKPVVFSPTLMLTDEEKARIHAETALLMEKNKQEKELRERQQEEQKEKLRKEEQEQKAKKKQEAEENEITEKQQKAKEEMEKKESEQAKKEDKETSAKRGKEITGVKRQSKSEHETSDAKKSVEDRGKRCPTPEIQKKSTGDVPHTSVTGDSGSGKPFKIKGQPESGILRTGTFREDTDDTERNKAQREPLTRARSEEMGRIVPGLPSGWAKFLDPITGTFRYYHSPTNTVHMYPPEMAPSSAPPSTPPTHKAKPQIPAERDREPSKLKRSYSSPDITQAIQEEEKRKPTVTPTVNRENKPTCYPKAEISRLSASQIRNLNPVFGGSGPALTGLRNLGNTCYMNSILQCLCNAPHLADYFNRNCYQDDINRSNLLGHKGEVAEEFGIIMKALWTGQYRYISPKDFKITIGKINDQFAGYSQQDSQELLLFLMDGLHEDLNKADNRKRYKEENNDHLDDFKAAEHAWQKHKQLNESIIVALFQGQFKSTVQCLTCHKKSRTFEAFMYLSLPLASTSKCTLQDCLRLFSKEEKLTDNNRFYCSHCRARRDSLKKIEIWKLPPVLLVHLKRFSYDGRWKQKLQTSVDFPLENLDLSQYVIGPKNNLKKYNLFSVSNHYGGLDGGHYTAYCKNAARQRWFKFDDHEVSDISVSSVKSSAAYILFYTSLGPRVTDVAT
Method in brief: as §1

Measured: log2 ratio of Biotin-Ahx-Ub-VS probe labelling

Sequence of USP7 (Q93009 whole entry, looked up): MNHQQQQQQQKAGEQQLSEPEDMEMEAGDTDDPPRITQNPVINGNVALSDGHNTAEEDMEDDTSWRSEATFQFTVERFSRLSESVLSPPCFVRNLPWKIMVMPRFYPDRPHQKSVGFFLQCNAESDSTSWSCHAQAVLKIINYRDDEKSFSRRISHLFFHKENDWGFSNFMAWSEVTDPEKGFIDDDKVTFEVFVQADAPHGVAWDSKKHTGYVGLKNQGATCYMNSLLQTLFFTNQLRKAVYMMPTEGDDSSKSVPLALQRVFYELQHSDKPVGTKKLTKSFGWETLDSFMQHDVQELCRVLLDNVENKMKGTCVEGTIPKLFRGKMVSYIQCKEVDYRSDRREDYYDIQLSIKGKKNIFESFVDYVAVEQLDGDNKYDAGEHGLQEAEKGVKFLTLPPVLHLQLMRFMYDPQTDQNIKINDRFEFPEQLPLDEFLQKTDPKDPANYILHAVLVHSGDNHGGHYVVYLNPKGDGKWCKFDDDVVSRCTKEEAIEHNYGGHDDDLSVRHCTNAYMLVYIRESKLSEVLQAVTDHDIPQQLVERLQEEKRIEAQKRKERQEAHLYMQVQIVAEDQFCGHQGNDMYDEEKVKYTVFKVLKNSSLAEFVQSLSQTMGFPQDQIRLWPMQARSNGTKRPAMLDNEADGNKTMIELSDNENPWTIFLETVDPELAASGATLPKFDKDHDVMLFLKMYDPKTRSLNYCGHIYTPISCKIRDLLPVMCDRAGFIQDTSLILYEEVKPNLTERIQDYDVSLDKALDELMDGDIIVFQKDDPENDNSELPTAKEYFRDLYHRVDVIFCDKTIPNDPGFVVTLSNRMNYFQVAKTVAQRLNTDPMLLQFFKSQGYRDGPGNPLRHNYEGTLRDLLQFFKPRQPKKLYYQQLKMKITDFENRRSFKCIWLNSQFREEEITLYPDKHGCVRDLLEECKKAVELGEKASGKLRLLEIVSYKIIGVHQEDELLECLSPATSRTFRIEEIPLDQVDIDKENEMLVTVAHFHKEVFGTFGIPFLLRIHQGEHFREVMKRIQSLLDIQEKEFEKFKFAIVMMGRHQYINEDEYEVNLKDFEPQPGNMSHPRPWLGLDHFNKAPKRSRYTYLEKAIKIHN
Sequence of USP46 (P62068 whole entry): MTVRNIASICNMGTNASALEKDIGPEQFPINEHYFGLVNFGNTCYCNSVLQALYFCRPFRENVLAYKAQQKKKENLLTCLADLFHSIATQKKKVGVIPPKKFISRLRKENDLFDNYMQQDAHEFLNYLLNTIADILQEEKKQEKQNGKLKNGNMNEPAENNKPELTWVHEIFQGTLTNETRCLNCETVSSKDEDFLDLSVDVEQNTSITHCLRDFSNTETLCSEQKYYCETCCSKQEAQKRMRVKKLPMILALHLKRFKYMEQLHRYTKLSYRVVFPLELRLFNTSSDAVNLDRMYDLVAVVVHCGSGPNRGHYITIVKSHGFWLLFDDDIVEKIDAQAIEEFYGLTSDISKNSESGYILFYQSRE
Sequence of USP54 (Q70EL1 whole entry): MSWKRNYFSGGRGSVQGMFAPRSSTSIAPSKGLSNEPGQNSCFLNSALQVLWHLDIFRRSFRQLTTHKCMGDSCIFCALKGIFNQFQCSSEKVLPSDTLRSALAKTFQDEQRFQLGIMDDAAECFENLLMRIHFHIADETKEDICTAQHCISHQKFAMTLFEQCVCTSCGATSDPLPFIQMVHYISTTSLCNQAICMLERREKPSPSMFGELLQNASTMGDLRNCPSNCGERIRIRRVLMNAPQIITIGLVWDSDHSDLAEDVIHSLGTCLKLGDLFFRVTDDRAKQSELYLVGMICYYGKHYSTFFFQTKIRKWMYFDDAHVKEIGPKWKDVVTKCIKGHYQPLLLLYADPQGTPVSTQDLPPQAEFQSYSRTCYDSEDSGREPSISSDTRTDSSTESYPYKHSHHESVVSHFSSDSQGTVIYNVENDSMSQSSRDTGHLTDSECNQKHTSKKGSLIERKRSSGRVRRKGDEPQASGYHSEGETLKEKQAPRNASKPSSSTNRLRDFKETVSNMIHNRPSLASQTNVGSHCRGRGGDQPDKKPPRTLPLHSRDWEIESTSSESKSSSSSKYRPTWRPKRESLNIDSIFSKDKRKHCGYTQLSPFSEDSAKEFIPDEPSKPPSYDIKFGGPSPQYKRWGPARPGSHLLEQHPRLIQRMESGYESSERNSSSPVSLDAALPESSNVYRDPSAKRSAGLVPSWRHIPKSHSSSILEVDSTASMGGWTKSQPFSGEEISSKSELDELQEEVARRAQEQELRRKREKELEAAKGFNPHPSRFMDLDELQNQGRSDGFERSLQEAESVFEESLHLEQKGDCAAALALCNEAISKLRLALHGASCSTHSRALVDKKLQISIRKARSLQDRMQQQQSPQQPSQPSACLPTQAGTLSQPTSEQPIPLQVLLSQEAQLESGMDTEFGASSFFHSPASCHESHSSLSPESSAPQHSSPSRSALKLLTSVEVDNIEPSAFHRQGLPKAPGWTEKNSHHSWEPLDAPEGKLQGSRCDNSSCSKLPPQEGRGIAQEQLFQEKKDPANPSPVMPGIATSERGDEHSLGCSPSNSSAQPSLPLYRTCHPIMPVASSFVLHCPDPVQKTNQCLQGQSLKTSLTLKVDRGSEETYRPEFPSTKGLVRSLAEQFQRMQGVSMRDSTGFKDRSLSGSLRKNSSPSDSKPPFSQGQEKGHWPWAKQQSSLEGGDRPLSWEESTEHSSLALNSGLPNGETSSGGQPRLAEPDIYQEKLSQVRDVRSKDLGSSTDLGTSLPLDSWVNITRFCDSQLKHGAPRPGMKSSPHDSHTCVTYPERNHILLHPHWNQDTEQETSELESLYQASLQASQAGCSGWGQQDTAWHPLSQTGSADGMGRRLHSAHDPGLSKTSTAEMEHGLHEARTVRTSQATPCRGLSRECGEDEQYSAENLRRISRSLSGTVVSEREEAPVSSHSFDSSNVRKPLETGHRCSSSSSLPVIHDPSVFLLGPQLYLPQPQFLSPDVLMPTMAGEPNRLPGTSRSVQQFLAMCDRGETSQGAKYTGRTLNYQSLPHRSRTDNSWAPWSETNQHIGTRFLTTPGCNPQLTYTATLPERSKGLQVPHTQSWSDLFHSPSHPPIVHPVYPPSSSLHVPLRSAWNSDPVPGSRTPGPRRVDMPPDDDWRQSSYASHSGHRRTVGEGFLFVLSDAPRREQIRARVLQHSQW

CNC(=O)C1(NC(=O)CCl)CCCCC1
inactive: [1] -0.202 | [2] 0.0346 | [3] 0.28 | [4] -0.00183 | [5] 0.148 | [6] 0.521 | [7] -0.0838 | [8] -0.173
